# Screening data (PubChem BioAssay)
# Hits are enriched below; roughly 2.3% of the tested compounds scored in any of these assays.
# GLD-1 RNA inh: GLD-1-TGE RNA interaction inhibition (C. elegans) | Q17339 | purified GLD-1 + fluorescein TGE RNA, fluorescence polarization | inhibition, % at 5.96 µM | 0.44% of 320,000 active | AID 2280;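 active = percent inhibition above a per-plate cutoff, the plate mean of test compounds plus 3 SD, cut at about 30% in these data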
# Bim-Mcl-1: human Bim-Mcl-1 interaction inhibition; Bead-based flow cytometry, Bim peptide-Mcl-1 binding; inhibition, % at 10 µM; 0.1% of 190,000 active; AID 1009; in the data active = inhibition above about 40%
# Target sequence (Q07820 whole entry, looked up): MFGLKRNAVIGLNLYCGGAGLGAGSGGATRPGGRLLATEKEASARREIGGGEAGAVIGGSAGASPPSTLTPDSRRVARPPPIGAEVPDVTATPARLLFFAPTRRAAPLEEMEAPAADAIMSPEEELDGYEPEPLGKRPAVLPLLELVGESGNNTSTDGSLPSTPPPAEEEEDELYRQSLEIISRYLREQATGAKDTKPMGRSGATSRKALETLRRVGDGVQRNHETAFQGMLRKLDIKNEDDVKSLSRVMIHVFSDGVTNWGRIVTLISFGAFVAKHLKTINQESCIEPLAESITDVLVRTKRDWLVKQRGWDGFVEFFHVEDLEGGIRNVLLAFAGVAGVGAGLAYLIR
# Mcl1-Noxa inh: disrupts binding of human Mcl-1 to Noxa peptide; inhibition, % at 21.7 µM; TR-FRET Mcl-1/Noxa peptide binding, 2 h; Q07820; 1.5% of 220,000 active;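 active = compounds that cut the protein-peptide binding signal by more than 50% relative to plate controls in a single-dose test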;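 also: His-tagged Mcl-1 with rhodamine Noxa BH3 peptide and terbium anti-His antibody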
# BCLXL inh: Bcl-xL (human) inhibition; inhibition, % at 10.9 µM; GST-Bcl-xL / FITC-Bim BH3 peptide fluorescence polarization; Q07817; 0.7% of 320,000 active; AID 2129;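 active = inhibition above the mean of all tested compounds plus 3 SD, cutoff set per campaign, cut at about 30% in these data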;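 also: inhibitors lower millipolarization by displacing the labeled peptide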
# Target sequence (Q07817 whole entry, looked up): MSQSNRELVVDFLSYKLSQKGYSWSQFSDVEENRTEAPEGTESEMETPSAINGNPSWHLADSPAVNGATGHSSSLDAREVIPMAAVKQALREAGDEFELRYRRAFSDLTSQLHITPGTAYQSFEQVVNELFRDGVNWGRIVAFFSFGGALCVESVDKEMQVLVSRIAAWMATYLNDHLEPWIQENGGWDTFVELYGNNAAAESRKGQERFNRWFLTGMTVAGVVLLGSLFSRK
# MCL1 BIM primary: MCL1-BIM-BH3 interaction inhibition (human). GST-MCL1 / FITC-Bim-BH3 fluorescence polarization. Q07820. 0.68% of 320,000 active. inhibition, % at 10.9 µM. AID 2057;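 active = inhibition above the mean inhibition of all tested compounds plus 3 SD, set per campaign, cut at about 40% in these data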;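 also: higher means more loss of mP so more displacement of Bim peptide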
# Mcl1-Bid inh: disrupts binding of human Mcl-1 to Bid peptide; 0.97% of 220,000 active; inhibition, % at 21.7 µM; TR-FRET Mcl-1/Bid-Dy647 peptide binding, 1536-well;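 active = compounds that cut the binding signal by more than half at the single screening dose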;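 also: His-tagged Mcl-1 with europium anti-His antibody binding Bid BH3 peptide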
# A number is an active result; – = inactive; · = not tested or not shown.
SMILES,GLD-1 RNA inh,Bim-Mcl-1,Mcl1-Noxa inh,BCLXL inh,MCL1 BIM primary,Mcl1-Bid inh
O=C(CSc1nc2ccsc2c(=O)n1Cc1ccc(C(=O)O)cc1)NCC1CCCO1 (stereo not drawn),–,73,–,–,–,–
CN1C(=O)c2ccc(N(C)C)cc2C1=O,–,–,–,–,–,–
COc1ccc(/C=C2/C(=O)N(c3nc4ccccc4s3)N=C2CSc2ccc(Cl)cc2)cc1,–,–,91.0,–,–,51.2
COc1ccc(C(=O)/C=C/Nc2cccc(O)c2)cc1,–,–,–,46,48,–
CCN(c1ccc(OC)cc1)S(=O)(=O)c1csc(C(=O)N2CCCC2)c1,–,·,·,–,–,·
O=C(Nc1ccncc1)C1CCN(S(=O)(=O)c2ccc(Cl)c(C(F)(F)F)c2)CC1,–,·,·,–,–,·
CCN(CC)c1ccc(C=Nc2cccnc2Cl)c(O)c1,–,·,·,44,51,·
Cc1cc2sc3ccccc3c(=O)c2c(C)c1O,–,–,–,–,–,–
Cc1cc(C)c2c(c1)C1C=CCC1C(c1ccc(S(=O)(=O)N3CCOCC3)cc1)N2 (stereo not drawn),–,–,95,–,–,70
CN(C)c1cc(-c2ccccc2)nc(-c2ccccc2)n1,–,·,·,–,–,·
CCOC(=O)C1=C(C)OC(N)=C(C#N)C1c1ccccc1 (stereo not drawn),–,–,–,–,–,–
CC(=O)N1CCn2c3c(c(=O)c4cc(C)ccc42)CCC31 (stereo not drawn),–,–,–,32.5,–,–
CC(C)(C)C(=O)NC1CCN(C(=O)N2CCCC2)CC1,–,–,–,–,–,–
CCOC(=O)N1CCc2c(sc3c2C(=O)NC(c2ccccc2)N3)C1 (stereo not drawn),–,–,–,–,–,–
O=C(/C=C/c1ccc(O)c(O)c1)O[C@H](Cc1ccc(O)c(O)c1)C(=O)O,·,·,93,·,·,–
CCOC(=O)C1CCCN(C(=O)Cn2sc3nc(C)cc(C)c3c2=O)C1 (stereo not drawn),–,–,57,–,–,–
O=C1c2ccccc2-c2onc3c(Oc4ccccc4)cc(O)c1c23,·,–,59,·,·,–
Cc1ccc(-n2c(-c3ccccc3)c[n+]3c2CCC3)cc1,–,–,51,–,–,–
O=C(CSCc1ccccc1)Nc1cccc(C(=O)Nc2ccccc2C(=O)O)c1,–,–,–,–,–,–
CC(=O)Oc1c(Cl)cc(Cl)cc1/C=C/c1ccc2ccccc2n1,–,–,·,–,–,–
O=c1c2c(nc3cc(-c4ccc(F)cc4)[nH]n13)CCCC2,–,–,52,–,–,–
CN(C(=O)CSc1nc2ccc(Cl)cc2[nH]1)C1CCS(=O)(=O)C1 (stereo not drawn),–,·,·,·,·,·
N#Cc1c(-c2ccc(F)cc2)cc(-c2cccnc2)nc1N,–,–,–,–,–,–
O=[N+]([O-])c1cccc(N/N=C/c2cc([N+](=O)[O-])ccc2O)c1,–,–,100,–,–,–
Nc1ccc2c(c1Cl)C(=O)c1ccc(N)c(Cl)c1C2=O,·,·,87,·,·,–
SMILES,GLD-1 RNA inh,Bim-Mcl-1,Mcl1-Noxa inh,BCLXL inh,MCL1 BIM primary,Mcl1-Bid inh
COc1cccc(NC(=O)COC(=O)c2ccccc2C(=O)N2CCN(c3ccccc3)CC2)c1,44,–,–,49,50,–
O=C(CN(C(=O)c1csnn1)c1ccccc1F)NC1CCCCC1,–,·,·,–,–,·
CCOC(=O)c1cc(CC)sc1NC(=O)COC(=O)c1cc[n+]([O-])cc1,–,–,–,–,–,–
CN(C)c1ccc(C(=O)/C=C/c2cccnc2)cc1,–,·,·,–,–,·
CCCN(CCC)CCNc1c(N2CCN(C(=O)OCC)CC2)c(=O)c1=O,–,–,64,–,–,–
Cc1ccc(S(=O)(=O)N2CCOCCOCCOCCOCCOCC2)cc1,–,·,·,–,–,·
O=C(COC(=O)c1ccccc1NC(=O)C1CC1)c1ccc2c(c1)OCCO2,–,–,–,–,–,–
CCOC(=O)c1c(NS(=O)(=O)Cc2ccccc2)sc2c1CCCC2,–,–,–,–,–,–
NNC(=O)c1oc2nc(-c3ccco3)cc(-c3ccco3)c2c1N,–,·,61.6,–,–,–
CC(=O)Nc1ccc2nc(NC(=O)c3ccc([N+](=O)[O-])s3)sc2c1,–,·,73,–,–,–
O=C(Nc1ccccc1F)c1cc(S(=O)(=O)N2CCOCC2)cs1,–,·,·,–,–,·
Cc1cc2nc(-c3ccc(NC(=O)C(C)C)cc3)oc2cc1C,–,–,–,–,–,73
Cn1c(N)c(C(=O)COC(=O)c2ccc(Cl)c(S(=O)(=O)N3CCCC3)c2)c(=O)n(C)c1=O,–,·,–,–,–,–
CCOC(=O)c1cc2c(=O)n3ccccc3nc2n(Cc2ccco2)c1=NC(=O)c1cccnc1,–,–,50.8,–,–,–
O=C(c1cc(Cl)nc2ccccc12)N1CCN(S(=O)(=O)c2cccc(C(F)(F)F)c2)CC1,–,·,·,–,–,·
Cc1ccc(C(=O)Oc2ccc(C(=O)COC(=O)C3CC(=O)N(Cc4ccco4)C3)cc2)cc1 (stereo not drawn),–,–,–,–,–,57.0
O=C(O)c1ccc2ncsc2c1,–,·,55.7,–,–,92.5
CCOC(=O)C1CCCN(C(=O)c2ccc(C(=O)c3ccccc3)cc2)C1 (stereo not drawn),–,·,·,–,–,·
CCn1cc(C(=O)NCC(C)C)c(=O)c2cc(F)c(N3CCN(C)CC3)cc21,–,·,–,–,–,–
CCCc1cc(=O)n2[nH]c(-c3ccc(Cl)cc3)cc2n1,–,·,·,–,–,·
O=C1CCc2cc(S(=O)(=O)NCCCC(=O)N3CCN(Cc4ccc5c(c4)OCO5)CC3)ccc2N1,–,40.0,–,–,–,–
COc1ccc(CNC(=O)CN2C(=O)CSc3ccc(S(=O)(=O)N4CCOCC4)cc32)c(OC)c1,–,·,·,–,–,·
COc1ccc(-c2nn(-c3ccccc3)cc2/C=N/Nc2ccc(S(N)(=O)=O)cc2[N+](=O)[O-])cc1OC,–,–,51.3,–,–,–
CCOC(=O)c1[nH]c2c(c1C)C(=O)CC(c1ccco1)C2 (stereo not drawn),–,–,79,–,–,–
COc1cc(/C=C2\SC(=O)NC2=O)ccc1Oc1ccc([N+](=O)[O-])cn1,–,·,–,–,–,–
SMILES,GLD-1 RNA inh,Bim-Mcl-1,Mcl1-Noxa inh,BCLXL inh,MCL1 BIM primary,Mcl1-Bid inh
Cc1ccc(NC(=O)C(=O)NCc2ccc(/C=C(/C#N)C(=O)NCc3cccnc3)o2)cc1,–,–,–,–,–,–
CCCOc1ccc(-c2c(C(=O)N/N=C(\C)c3ccco3)nnn2-c2nonc2N)cc1,–,·,·,69,–,·
COC(=O)c1ccc(OC(=O)CCc2cc(OC)c(OC)c(OC)c2)cc1,–,–,–,–,–,–
C/C(=N/OC(=O)c1ccc(C)cc1)c1cccs1,–,–,–,–,–,–
COc1ccc(CSC2=CS(=O)(=O)c3ccccc3N2)cc1,–,–,–,–,–,–
CCOC(=O)c1c(N2C(=O)C=CC2=O)sc(C)c1C,–,–,54.3,–,–,–
CCN1C(=O)N(C(C)=O)C2C1N(C(C)=O)C(=O)N2C(C)=O (stereo not drawn),–,–,–,–,–,53
CC1CCCCN1C(=O)c1cc2ccccc2cc1O (stereo not drawn),–,·,·,–,–,·
CCCCN(C(=O)C(C)Oc1ccc(Br)cc1)c1c(N)n(CC(C)C)c(=O)[nH]c1=O (stereo not drawn),–,·,·,–,–,·
O=C(CSc1nnc(Nc2ccccc2F)s1)NCc1ccco1,·,–,–,·,·,–
